The results in this text go back to PubChem BioAssay (EPA / NIEHS).

In general, AC50 refers to the concentration giving half of the maximal activity seen.

Read-out in experiment [1]: alkyl and aryl transferase (GSTA2), GSTA2 (gene 2939)
The experiment can be described thus: CLD_GSTA2_6hr: CellzDirect (CLD) Gene Expression Assay for alkyl and aryl transferase (GSTA2) at 6 hours (AID 2283666). In outline: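 GSTA2 transcript induction at 6 h, quantified by nuclease protection (qNPA) with chemiluminescent detection, in human liver primary hepatocytes exposed to several compound concentrations with 0.2% DMSO as baseline; phase-contrast morphology annotated apparent cytotoxicity.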

A short description of experiment [2]: Tanguay_ZF_120hpf_TR_legacy: (Legacy) Oregon State University Tanguay Lab 120 Hour Post-fertilization zebrafish Assay for Touch Response (AID 2283667). In outline:
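Readout is presence or absence of touch response in 120 hpf zebrafish larvae, assessed by brightfield observation after continuous static exposure at 28C. Final vehicle was 0.64% (vol/vol) DMSO.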

Read-out in experiment [3]: sulfotransferase (SULT2A), SULT2A1 (gene 6822)
Briefly: CLD_SULT2A_6hr: CellzDirect (CLD) Gene Expression Assay for sulfotransferase (SULT2A) at 6 hours (AID 2283669).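 Further: hits raise transcript level above the DMSO vehicle baseline.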 The essentials:
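Measured 6 h after dosing, SULT2A1 mRNA in human hepatocyte lysates was quantified by S1 nuclease protection with chemiluminescent detection. Increases fitted against 0.2% DMSO vehicle baseline; phase-contrast cytotoxicity recorded yes/no.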

A short description of experiment [4]: CLD_ACTIN_24hr: CellzDirect (CLD) Gene Expression Assay for Baseline Control (Actin) at 24 hours (AID 2283670). In outline:
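This 24 h qNPA (S1 nuclease protection, chemiluminescence) actin transcript readout in cultured human liver primary cells serves as baseline control. Signal is fitted upward relative to 0.2% DMSO; chemicals tested at multiple concentrations across two donor preparations.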

Read-out in experiment [5]: xenobiotic metabolism (CYP1A1), CYP1A1 (gene 1543)
The experiment can be described thus: CLD_CYP1A1_24hr: CellzDirect (CLD) Gene Expression Assay for xenobiotic metabolism (CYP1A1) at 24 hours (AID 2283673).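 Further: CYP1A1 mRNA level by quantitative nuclease protection with chemiluminescence.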 The essentials: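 Transcript levels were read at 24 h by qNPA chemiluminescence in human liver primary cells. Cells got daily fresh dosing at multiple concentrations (vehicle 0.2% DMSO). Induction fitted upward against DMSO; phase-contrast cytotoxicity annotated.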

Experiment [6] in a line: CCTE_Padilla_ZF_144hpf_TERATOSCORE: (Legacy) CCTE's 144 Hour Post-fertilization zebrafish Assay Teratoscore, Padilla Lab (AID 2283679; active means hit-call score of the fitted dose curve at least 0.9, where 1 is the maximum; inactive means score below 0.9;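 on AC50: zebrafish embryos with chorions exposed by immersion from 6-8 hpf to 5 dpf with daily renewal; teratogenicity score from eye scoring of death hatching and malformations at 144 hpf; higher score means more developmental defects relative to DMSO baseline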). In outline: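 Larvae scored by eye at 144 hpf for death, hatching and malformations after a day in clean Hanks'. Before that, daily-renewed exposure at 80 uM (0.4% DMSO, 26C) from roughly 6-8 hpf through 5 dpf, 4 embryos per chemical.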

Read-out in experiment [7]: xenobiotic metabolism (CYP1A2), CYP1A2 (gene 1544)
Briefly: CLD_CYP1A2_24hr: CellzDirect (CLD) Gene Expression Assay for xenobiotic metabolism (CYP1A2) at 24 hours (AID 2283683). The essentials: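 CYP1A2 mRNA induction measured by quantitative nuclease protection (chemiluminescent) in human primary hepatocytes 24 h after multi-concentration chemical dosing with daily fresh solutions. DMSO (0.2%) baseline; positive-direction fitting; morphology-based cytotoxicity noted.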

Read-out in experiment [8]: Broad substrate specificity ATP-binding cassette transporter ABCG2 (Homo sapiens) (UniProt Q9UNQ0)
The experiment can be described thus: CLD_ABCG2_24hr: CellzDirect (CLD) Gene Expression Assay for ABC Transporter (ABCG2) at 24 hours (AID 2283685). In outline: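 ABCG2 mRNA induction, read as gain of chemiluminescent signal over 0.2% DMSO, was measured by quantitative nuclease protection at 24 h. Cultured human liver hepatocytes were given fresh dosing solutions of test chemicals at several concentrations each day.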

Read-out in experiment [9]: Cytochrome P450 2B6 (Homo sapiens) (UniProt P20813)
Briefly: CLD_CYP2B6_24hr: CellzDirect (CLD) Gene Expression Assay for xenobiotic metabolism (CYP2B6) at 24 hours (AID 2283686). In outline:
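qNPA chemiluminescent measurement of mRNA at 24 hours in human primary hepatocyte cultures from two donor preparations, with daily fresh dosing and 0.2% DMSO vehicle as baseline. Morphology-based cytotoxicity flagged yes/no.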

Read-out in experiment [10]: Cytochrome P450 2C9 (Homo sapiens) (UniProt P11712)
Briefly: CLD_CYP2C9_24hr: CellzDirect (CLD) Gene Expression Assay for xenobiotic metabolism (CYP2C9) at 24 hours (AID 2283688). In outline:
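Induction of CYP2C9 mRNA was quantified by quantitative nuclease protection assay (chemiluminescence), gain of signal versus 0.2% DMSO vehicle, 24 h after dosing. Human primary hepatocytes (two donors) received fresh chemical daily at multiple concentrations; morphology-based cytotoxicity flagged yes/no.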

Read-out in experiment [11]: xenobiotic metabolism (CYP2C9), CYP2C9 (gene 1559)
The experiment can be described thus: CLD_CYP2C9_6hr: CellzDirect (CLD) Gene Expression Assay for xenobiotic metabolism (CYP2C9) at 6 hours (AID 2283664). The essentials:
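Readout is qNPA chemiluminescence of CYP2C9 mRNA, taken 6 h after dosing of cultured human liver primary cells at several concentrations. Activity is the increase over 0.2% DMSO baseline. Morphology-based cytotoxicity flagged yes/no.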

Read-out in experiment [12]: ABC Transporter (ABCB11), ABCB11 (gene 8647)
The experiment can be described thus: CLD_ABCB11_24hr: CellzDirect (CLD) Gene Expression Assay for ABC Transporter (ABCB11) at 24 hours (AID 2283674; active means hit-call score of the fitted dose curve at least 0.9, where 1 is the maximum; inactive means score below 0.9). The essentials:
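ABCB11 transcript was quantified by qNPA chemiluminescence in cultured human liver hepatocytes 24 hours after dosing. Fresh dosing solutions were applied on consecutive days, against a 0.2% DMSO vehicle. Cytotoxicity was noted by phase-contrast morphology.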

Read-out in experiment [13]: Cytochrome P450 2C19 (Homo sapiens) (UniProt P33261)
Briefly: CLD_CYP2C19_6hr: CellzDirect (CLD) Gene Expression Assay for xenobiotic metabolism (CYP2C19) at 6 hours (AID 2283678). The essentials: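 CYP2C19 transcript induction was quantified by quantitative nuclease protection assay with chemiluminescent read-out, 6 h after dosing. Cells were primary human hepatocytes from two donor preparations, given fresh dosing solutions daily in 0.2% DMSO vehicle. Activity was relative to DMSO.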

Read-out in experiment [14]: glucuronosyltransferase (UGT1A1), UGT1A1 (gene 54658)
Briefly: CLD_UGT1A1_6hr: CellzDirect (CLD) Gene Expression Assay for glucuronosyltransferase (UGT1A1) at 6 hours (AID 2283672). In outline:
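UGT1A1 mRNA induction, read by quantitative nuclease protection assay, 6 h after dosing primary human hepatocytes (two donors, 0.2% DMSO vehicle). Gain of signal fitted relative to vehicle.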

Read-out in experiment [15]: Cytochrome P450 2B6 (Homo sapiens) (UniProt P20813)
The experiment can be described thus: CLD_CYP2B6_6hr: CellzDirect (CLD) Gene Expression Assay for xenobiotic metabolism (CYP2B6) at 6 hours (AID 2283677).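 Further: actives raise CYP2B6 transcript above DMSO baseline so AC50 marks an inducer.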 In outline: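 CYP2B6 transcript levels, read by chemiluminescent qNPA, were fitted for increase versus DMSO baseline; cultured human liver hepatocytes from two donor preparations were harvested 6 h after exposure to test chemicals at multiple concentrations.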

Read-out in experiment [16]: Cytochrome P450 (CYP24A1_1), CYP24A1 (gene 1591)
The experiment can be described thus: LTEA_HepaRG_CYP24A1_1: Life Technologies and Expression Analysis (LTEA) Assay for Cytochrome P450 (CYP24A1_1) using HepaRG (AID 2283671; active means hit-call score of the fitted dose curve at least 0.9, where 1 is the maximum; inactive means score below 0.9). The following applies: mRNA level, 48 h; actives raise or lower the signal. In outline:
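Cultures of human HepaRG were treated in duplicate for 48 h (0.5% DMSO vehicle, highest dose 100 uM). CYP24A1 mRNA by qRT-PCR, normalized to ACTB, GAPDH, POLR2A.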

Where “and” joins values, the source holds several entries; their conditions need not be identical. Identical values can stand only once. Inconclusive results are not listed. Some structures have more than one record in an assay (separate samples or runs), and their calls can disagree. Calls of active or inactive are those of the source. How the source made its calls, unless noted: active means hit-call score of the fitted dose curve at least 0.9, where 1 is the maximum; inconclusive means response in the unintended direction; inactive means score below 0.9.

Sequence of Broad substrate specificity ATP-binding cassette transporter ABCG2 (Homo sapiens) (Q9UNQ0 whole entry, looked up): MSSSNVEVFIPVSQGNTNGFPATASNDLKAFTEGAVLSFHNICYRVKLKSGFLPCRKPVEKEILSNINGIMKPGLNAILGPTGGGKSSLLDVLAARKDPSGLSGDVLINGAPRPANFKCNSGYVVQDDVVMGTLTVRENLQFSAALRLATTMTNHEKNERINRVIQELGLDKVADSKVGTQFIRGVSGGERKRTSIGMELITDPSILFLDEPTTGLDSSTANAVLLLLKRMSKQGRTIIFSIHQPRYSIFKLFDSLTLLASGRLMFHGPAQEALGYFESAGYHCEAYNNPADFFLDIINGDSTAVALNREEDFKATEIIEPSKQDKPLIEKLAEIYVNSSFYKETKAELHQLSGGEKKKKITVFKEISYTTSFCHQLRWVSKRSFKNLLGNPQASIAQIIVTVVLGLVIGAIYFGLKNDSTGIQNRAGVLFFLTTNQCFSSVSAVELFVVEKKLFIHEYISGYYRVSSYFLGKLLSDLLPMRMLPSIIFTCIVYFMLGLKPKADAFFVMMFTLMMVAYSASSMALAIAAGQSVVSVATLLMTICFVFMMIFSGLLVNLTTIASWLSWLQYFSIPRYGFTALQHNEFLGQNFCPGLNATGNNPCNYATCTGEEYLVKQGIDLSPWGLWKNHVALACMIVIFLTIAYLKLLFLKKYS
Sequence of Cytochrome P450 2C19 (Homo sapiens) (P33261 whole entry, looked up): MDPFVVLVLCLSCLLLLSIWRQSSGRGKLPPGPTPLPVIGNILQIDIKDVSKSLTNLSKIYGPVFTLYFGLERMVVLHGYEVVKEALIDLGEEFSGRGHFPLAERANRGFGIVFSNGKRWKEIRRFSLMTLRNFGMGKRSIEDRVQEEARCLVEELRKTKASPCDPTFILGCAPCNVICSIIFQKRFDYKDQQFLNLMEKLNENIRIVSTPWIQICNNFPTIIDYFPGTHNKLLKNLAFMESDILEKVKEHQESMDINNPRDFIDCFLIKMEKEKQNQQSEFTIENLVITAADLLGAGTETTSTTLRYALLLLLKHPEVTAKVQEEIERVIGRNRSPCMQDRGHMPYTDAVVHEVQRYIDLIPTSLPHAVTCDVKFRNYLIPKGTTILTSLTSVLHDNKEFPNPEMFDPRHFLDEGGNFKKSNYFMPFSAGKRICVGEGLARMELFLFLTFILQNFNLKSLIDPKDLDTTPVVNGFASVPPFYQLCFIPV

In the case of `CCCCNC(=O)OCC#CI`, the molecule was classed as inactive in [1], in [2], in [3], in experiment [4], in [5] and in experiment [7]. Also, the molecule was called inactive in [8], in [9] and in [10]. Moreover, the AC50 in experiment [6] was 664 nM (active).

With `COc1nc(C)nc(NC(=O)NS(=O)(=O)c2ccccc2Cl)n1`, the result in experiment [11], in [1], in experiment [3], in [4], in experiment [12] and in experiment [13] was inactive. Also, the call in experiment [6], in [8], in [9] and in experiment [10] was inactive.

`CCNc1nc(Cl)nc(NC(C)C)n1`: the molecule was called inactive in experiment [1], in experiment [2], in experiment [3], in experiment [4], in experiment [14] and in experiment [13]. Besides, the molecule was called inactive in experiment [6]. In addition, the AC50 in experiment [7] is 3.11 µM (active); in experiment [9] it was 3.92 µM (active).

Regarding `CC(Oc1ccc(Cl)cc1Cl)C(=O)O` (stereo unspecified), the molecule was classed as inactive in experiment [1], in experiment [4], in experiment [8], in experiment [9] and in experiment [10]. In experiment [6], the AC50 is 670 nM (active).

On to `CCCCC(CC)COC(=O)c1ccccc1C(=O)OCC(CC)CCCC` (stereo unspecified), for which the molecule was classed as inactive in experiment [11], in [2], in experiment [3], in [4], in [12] and in experiment [6]. Moreover, the result in [9] and in experiment [10] was inactive. For the same molecule, the AC50 in experiment [15] is 4.09 µM (active).

In the case of `Cc1c(F)c(F)c(COC(=O)C2C(/C=C(\Cl)C(F)(F)F)C2(C)C)c(F)c1F` (stereo unspecified), the molecule was called inactive in experiment [1], in experiment [3], in experiment [4], in experiment [5] and in experiment [8]. The AC50 in [2] is 3.23 µM (active); in experiment [6], 6.76 nM (active); in experiment [9], 20 µM (active).

As to `N#Cc1nn(-c2c(Cl)cc(C(F)(F)F)cc2Cl)c(N)c1S(=O)C(F)(F)F` (stereo unspecified), the molecule was classed as inactive in [1], in experiment [2], in experiment [3], in experiment [4] and in experiment [8]. The AC50 in experiment [6] was 31100 nM (active); in [9], 1.9 µM (active).

As to `CO/C=C(/C(=O)OC)c1ccccc1Oc1cc(Oc2ccccc2C#N)ncn1`, the molecule was called inactive in [1], in experiment [2], in experiment [3], in [16], in experiment [8] and in experiment [10]. The AC50 was 4.04 µM (active) in [2]; 1.46 µM (active) and 4.82 µM (active) and 4.07 µM (active) in experiment [6]; 7.02 µM (active) in experiment [9].

With `CNC(=O)ON=CC(C)(C)SC`, the molecule was called inactive in experiment [11], in experiment [1], in experiment [4], in experiment [7], in experiment [8] and in experiment [9]. Moreover, the molecule was classed as inactive in [10]. The AC50 is 21 µM (active) in [2] and 65300 nM (active) in experiment [6].

Take `COc1nc(C)nc(NC(=O)NS(=O)(=O)c2ccccc2CCC(F)(F)F)n1`: the molecule was called inactive in experiment [11], in [1], in experiment [3], in experiment [12], in [13] and in [6]. For the same molecule, the molecule was called inactive in experiment [8] and in [10]. Moreover, the AC50 in experiment [9] was 3.4 µM (active) and 5.71 µM (active) and 908 nM (active).
